DT40 TDP1 CPT: growth inhibition of DT40 Tdp1-/-;hTDP1 cells with camptothecin (screen for TDP1 inhibitors). chicken DT40 Tdp1-/-;hTDP1 cells + 20 nM CPT, ATP luminescence, 48 h. Potency, µM (highest dose often 46.2 µM), inactives show at the highest dose activity change, negative = growth inhibition, usual class: inhibitors. 12% of 420,000 active; further: potency means the concentration at half of the fitted maximal effect; on the % scale 0 is the no-effect control and ±100 the full control effect; nearly all actives have a fitted effect of over 55% in size
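Chicken DT40 Tdp1-/- cells complemented with human TDP1, 400 cells/well, exposed to compounds plus 20 nM camptothecin for at least 48 h at 37 C; viability read as ATP content by CellTiter-Glo luminescence.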
IL1B secr inh: inflammasome signaling inhibition, IL-1 beta readout; THP-1 LPS/ATP IL-1B secretion, AlphaLISA, 16 h; stronger effect = lower value; activity change, % at 57.5 µM; 4.7% of 360,000 active; AID 743279; in the data active means activity change below about -50%; inconclusive means mostly about -30% to -49%; further: on the % scale 0 is the no-effect control and ±100 the full control effect
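THP-1 cells pretreated 1 hr with compounds (up to 57.5 uM final), then stimulated with LPS (250 ng/mL final) plus ATP (1.25 mM final); secreted IL-1B measured by AlphaLISA after 16 hr, decreased signal indicating inhibition.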
TDP1 inh: inhibitors of human tyrosyl-DNA phosphodiesterase TDP1; recombinant TDP1, AlphaScreen DNA substrate cleavage; AID 485290; Potency, µM (highest dose often 130 µM), without a hit: at the highest dose activity change, negative = inhibition, most hits filed as inhibitors; 0.28% of 350,000 active; Q9NUW8; further: potency means the concentration at half of the fitted maximal effect; on the % scale 0 is the no-effect control and ±100 the full control effect; nearly all actives have a fitted effect of over 40% in size
Target sequence (Q9NUW8 whole entry, looked up): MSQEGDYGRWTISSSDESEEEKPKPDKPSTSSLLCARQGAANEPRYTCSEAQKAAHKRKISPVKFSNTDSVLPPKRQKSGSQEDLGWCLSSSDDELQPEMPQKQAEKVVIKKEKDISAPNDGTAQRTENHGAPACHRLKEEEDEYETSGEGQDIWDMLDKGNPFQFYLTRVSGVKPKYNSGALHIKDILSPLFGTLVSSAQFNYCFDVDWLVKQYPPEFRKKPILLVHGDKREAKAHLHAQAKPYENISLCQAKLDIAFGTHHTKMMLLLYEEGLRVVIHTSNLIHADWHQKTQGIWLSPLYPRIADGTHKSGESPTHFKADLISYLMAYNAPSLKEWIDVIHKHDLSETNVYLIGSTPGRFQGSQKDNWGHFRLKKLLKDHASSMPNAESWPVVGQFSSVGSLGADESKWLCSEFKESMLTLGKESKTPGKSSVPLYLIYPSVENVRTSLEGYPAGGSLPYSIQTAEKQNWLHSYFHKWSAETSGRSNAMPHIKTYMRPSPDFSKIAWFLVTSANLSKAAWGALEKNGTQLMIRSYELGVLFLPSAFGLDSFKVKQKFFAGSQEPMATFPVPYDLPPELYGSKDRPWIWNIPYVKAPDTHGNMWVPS
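Compounds were preincubated with Tdp1 (1 nM final) for 15 min at room temperature before substrate (15 nM final) started a 5 min reaction; beads (10 ug/ml final) were then added for 10 min before AlphaScreen detection.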
TGFb inhibitor: inhibitors of TGF-b signaling | Potency, µM (highest dose often 46.1 µM), without a hit: top-dose activity, negative = inhibition, most hits filed as inhibitors | HepG2 CAGA-GFP TGF-b/SMAD3 reporter, GFP fluorescence, 18 h; TGF-beta stimulated, 500 pg/mL final | 1.2% of 410,000 active; further: potency means the concentration at half of the fitted maximal effect; on the % scale 0 is the no-effect control and ±100 the full control effect; nearly all actives have a fitted effect of over 65% in size
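Read-out: total well GFP (ex488/em500-530) summed from mean per-cell fluorescence. Cells: HEPG2 CAGA-GFP, 1% FBS DMEM, 18 h at 37 degrees C with 500 pg/mL final TGF-beta. Unstimulated wells served as the full-inhibition control; stimulated DMSO wells = 0%.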
HepG2 viability: counter-screen for TGF-b inhibitors: cytotoxicity in HepG2 cells. 0.76% of 410,000 active. HepG2 CAGA-GFP viability, ATP luminescence, 18 h. Potency, µM (series often up to 46.1 µM), for inactives: at the highest dose activity change, negative = cytotoxicity, usual class: cytotoxic; further: potency means the concentration at half of the fitted maximal effect
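HepG2 CAGA-GFP cells (1000/well, DMEM with 1% FBS) received compound, then TGF-beta at 500 pg/mL final, and were incubated 18 hours at 37 degrees C. Viability was read by CellTiter-Glo luminescence. Media-only wells were set as complete cell-killing and DMSO as no toxicity.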
TDP1 cell noCPT: qHTS for Inhibitors of human tyrosyl-DNA phosphodiesterase 1 (TDP1): qHTS in cells in absence of CPT | DT40 Tdp1-/- hTDP1 cells, no CPT, ATP luminescence, 48 h | Potency, µM (top dose mostly 46.2 µM), inactives show at the highest dose activity change, negative = growth inhibition, usual class: inhibitors | 15% of 420,000 active; further: potency means the concentration at half of the fitted maximal effect; on the % scale 0 is the no-effect control and ±100 the full control effect; nearly all actives have a fitted effect of over 55% in size
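Compound effects on proliferation are scored in DT40 Tdp1-/-;hTDP1 cells in the absence of CPT. ATP levels (CellTiter-Glo luminescence) are recorded after a ≥48 hr, 37 °C incubation.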
An asterisk follows results filed as active; ? = inconclusive; · = no result given; [ ] = dose if it differs, or a comment. In the library only some 18% were active in any assay of this set; here they are far more common. Unless noted, the call rests on the fitted dose curve; in most records, active means well fitted curve in the direction sought with a large enough effect; inconclusive means small, poorly fitted or top-dose-only effect, or another doubt; inactive means no such curve, though single readings can be large; an effect the other way counts as inactive or inconclusive.

SMILES | DT40 TDP1 CPT | IL1B secr inh | TDP1 inh | TGFb inhibitor | HepG2 viability | TDP1 cell noCPT
CCc1c(C(=O)NCCc2ccc(OC)c(OC)c2)[nH]c(C)c1C(C)=O | ? | 12 | 1% | 15% | -25% | ?
O=C(O)/C(=C\c1ccc(Cl)c([N+](=O)[O-])c1)c1ccc(S(=O)(=O)N2CCCC2)s1 | 2% | 6 | -14%[56.1 µM] | 4% | -3% | 18%
CC1CCC2C(=O)OC(COc3ccc(C(C)(C)C)cc3)CN2C1c1ccc(Br)cc1 (stereo not given) | · | · | 7%[21 µM] | · | · | ·
COc1cc(CCCN2C(=S)NC[C@@H]2Cc2ccccc2)cc(OC)c1OC | 26µM* | -27 | 3% | -38% | -17% | 16µM*
O=c1[nH]c2cc3c(cc2cc1CN(CCc1ccccc1)Cc1nnnn1CC1CCCO1)OCO3 (stereo not given) | ? | -9 | -1% | ? | -9% | 23µM*
CC(C)C[C@H]1CN(CCCC[C@@H]2CNC(=O)C(=O)N2CCc2ccccc2)C(=O)C(=O)N1Cc1ccccc1 | 0% | -4 | · | · | · | -9%
Fc1ccccc1N1CCN(C(c2ccnc3ccccc23)c2nnnn2-c2ccc3c(c2)OCCO3)CC1 (stereo not given) | ? | -7 | · | · | · | 21µM*
Cc1ccc(C)c(NC(=O)C(=O)NCC(c2cccnc2)N2CCN(c3ccc(F)cc3)CC2)c1 (stereo not given) | 4.6µM* | · | -4% | 6% | -1% | 4.6µM*
Cc1ccc(C(=O)Cn2nnc3ccccc32)cc1[N+](=O)[O-] | 0% | -28 | 2% | 3% | -24% | -7%
Cc1ccc(Cl)cc1-n1ncc2c(Nc3cccc(C)c3C)ncnc21 | 16µM* | · | 10% | -8% | -58% | 16µM*
Cc1cc(C)cc(OC(=O)COc2ccccc2C)c1 | 20% | -2 | · | 0% | 5% | 0%
CSCCC(NS(=O)(=O)c1ccc2c(c1)oc(=O)n2C)C(=O)Nc1ccc(Cl)cc1 (stereo not given) | 0% | · | 1% | -9% | -12% | ?
Nc1nc(SCc2ccccc2)c2[nH]cnc2n1 | 1% | -23 | 1% | -13% | -30% | -7%
O=C(NCc1cccc(CNC(=O)C(=O)NCc2ccco2)c1)C(=O)NCc1ccco1 | -26% | 0 | -7% | 0% | 3% | 1%
Cc1ccc(C)c(NS(=O)(=O)c2ccc3c4c(cccc24)C(=O)N3)c1 | ? | · | 2%[12.3 µM] | ? | -79% | 15µM*
COc1ccc(-c2cc(C(=O)OC3CCOC3=O)c3ccccc3n2)cc1OC (stereo not given) | -6% | 1 | -1% | 13% | -5% | -13%
O=C(CSc1nnc(SCc2cccc3ccccc23)s1)N/N=C/c1c[nH]c2ccccc12 | ? | 31 | 3% | ? | -4% | 16µM*
CN(C(=O)c1cccc(NC(=O)Cc2cccc([N+](=O)[O-])c2)c1)C1CC1 | 0% | -3 | 2% | 24% | 25% | -7%
NS(=O)(=O)c1ccc(Nc2ccc3cc(S(=O)(=O)N4CCCCC4)ccc3n2)cc1 | ? | ? | -3% | ? | -30% | ?
CCc1cccc(NC(=O)C2CCCN(S(=O)(=O)c3cccnc3)C2)c1 (stereo not given) | ? | 8 | 4% | -38% | -16% | 15µM*
O=C(c1ccc(S(=O)(=O)NCc2ccco2)cc1)N1CCCC(C(F)(F)F)C1 (stereo not given) | -17% | -4 | 6% | -2% | 15% | -25%
Cc1ccc(C)c(NC(=O)c2ccc3c(c2)CCN3S(C)(=O)=O)c1 | ? | -13 | 2% | 4% | -3% | ?
CCCNC(=O)CSc1nc(-c2ccc(OC)cc2)cc(C(F)(F)F)n1 | ? | · | 5% | 0% | 7% | ?
COc1cc(OC)c2c(-c3ccccc3)cc(=O)oc2c1C(CCN1CCCC1)c1ccc2c(c1)OCO2 (stereo not given) | ? | -21 | 14% | ? | -8% | ?
Cc1ccc(CNCc2c(C(=O)O)c(C)n(Cc3ccc(C)cc3)c2C)cc1 | ? | · | 5% | 0% | -25% | ?
SMILES | DT40 TDP1 CPT | IL1B secr inh | TDP1 inh | TGFb inhibitor | HepG2 viability | TDP1 cell noCPT
CCN(CC(=O)Nc1ccccc1OC)C(=O)c1cc(-c2ccccc2)nn1-c1ccccc1 | 21µM* | -10 | 8% | ? | 6% | ?
NC(=O)c1csc(CCNC(=O)c2ccccc2)n1 | -1% | -21 | · | 0% | -1% | 1%
NNC(=O)c1cc2cc3ccccc3nc2s1 | 5.2µM* | -3 | 6% | ? | -125% | ?
COc1ccccc1/C=c1\sc2nc(-c3ccccc3OC)nn2c1=O | ? | 7 | 4% | 6% | -7% | 16µM*
Cc1ccc(C2=C(O)c3ccccc3C(=O)C2=O)cc1 | -29% | 11 | · | -18% | -32% | -11%
CC(C)(C)c1nnc2sc(SCC(=O)N3CCCc4ccccc43)nn2c1=O | ? | -29 | 6% | -3% | -20% | 23µM*
COc1ccc(-c2sc(NC(=O)c3ccc(C)cc3)nc2-c2ccc([N+](=O)[O-])cc2)cc1 | 23µM* | -9 | 3% | 0% | -32% | ?
O=C(c1ccccc1C(=O)N1CCN(c2ccccc2F)CC1)N1CCN(c2ccccc2F)CC1 | 18µM* | 18 | 2% | -20% | 2% | ?
COc1ccc(C(CNC(=O)COc2ccc(C)c(C)c2)N2CCCCC2)cc1 (stereo not given) | 23µM* | 4 | 2% | ? | -16% | ?
Cc1c(C(=O)NCc2cccnc2)sc2nc(-c3ccc(F)cc3)cn12 | ? | -3 | 1% | -3% | -17% | 13µM*
C=CCNc1nc(N2CCCCC2)c(C#N)c2c1CN(Cc1ccccc1)CC2 | 23µM* | -6 | 7% | -11% | -22% | 23µM*
CN(CC(=O)Nc1cccc(F)c1)C(=O)c1cn(-c2ccccc2)nc1-c1ccc(F)cc1 | ? | -25 | 0% | 22µM* | -48% | ?
O=Cc1c[nH]c2ccccc12 | · | · | -1% | -13% | 1% | ·
COc1ccc(CN2C(=O)N(c3ccc(C)cc3)C(=O)C2CC(=O)Nc2ccccc2)cc1OC (stereo not given) | -27% | · | -4% | 4% | 0% | ?
Cc1ccc(/C=C2\SC(=S)N(CCC(=O)NNC(=O)c3ccncc3)C2=O)cc1 | 1% | -13 | · | 24% | 0% | -10%
CCN1CCc2c(C#N)c(N3CCCCC3)nc(NCc3ccccc3)c2C1 | 21µM* | -24 | 7% | 22µM* | 13µM* | 16µM*

From PubChem
